# M4 PAM – potentiates acetylcholine response at human M4 receptor. activation, % at 3 µM. CHO-K1 hM4/Gqi5, Fluo-8 calcium fluorescence, ACh EC20; 0% = ACh EC20, 100% = maximal ACh. hit rate 0.4% among 360,000;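 active = activation above its plate's cutoff, the mean activation of sample wells plus 3 SD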
# Target sequence (P08173 whole entry, looked up): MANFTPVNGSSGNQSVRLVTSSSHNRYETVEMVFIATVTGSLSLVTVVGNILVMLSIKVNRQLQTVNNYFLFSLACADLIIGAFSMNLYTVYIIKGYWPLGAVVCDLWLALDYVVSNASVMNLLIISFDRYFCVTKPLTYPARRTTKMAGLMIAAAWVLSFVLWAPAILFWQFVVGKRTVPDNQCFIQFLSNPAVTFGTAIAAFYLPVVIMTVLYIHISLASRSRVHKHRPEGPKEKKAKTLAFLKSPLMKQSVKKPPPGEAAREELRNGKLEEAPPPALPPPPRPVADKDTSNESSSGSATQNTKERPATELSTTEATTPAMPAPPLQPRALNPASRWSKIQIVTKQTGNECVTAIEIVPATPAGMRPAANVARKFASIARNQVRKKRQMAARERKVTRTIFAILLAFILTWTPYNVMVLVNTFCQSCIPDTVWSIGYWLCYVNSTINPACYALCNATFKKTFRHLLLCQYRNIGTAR
# CHRM1 antagonist – blocks human M1 muscarinic receptor | P11229 | CHO-K1 hM1, Fluo-8 calcium fluorescence, ACh EC80 antagonist | inhibition, % at 3 µM | hit rate 1.3% among 360,000;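 active = percent inhibition above its own plate's cutoff, namely the mean of that plate's compound wells plus 3 SD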;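 also: peak over basal fluorescence ratio during 140 s after agonist addition; 0% = ACh EC80 plus DMSO and 100% = DMSO alone without agonist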
# M1 PAM – positive allosteric modulators of human M1 muscarinic receptor; P11229; hit rate 0.088% among 360,000; CHO-K1 hM1, Fluo-8 calcium fluorescence, ACh EC20; 0% = ACh EC20, 100% = maximal ACh; activation, % at 3 µM; in the data active = activation above about 19%, passing the limit was not always enough
# CHRM1 agonist – agonists of human M1 muscarinic receptor; P11229; CHO-K1 hM1, Fluo-8 calcium fluorescence, agonist mode; 0% DMSO, 100% acetylcholine EC100; activation, % at 3 µM; hit rate 0.33% among 360,000; AID 588814;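 active = activation above the run's mean compound activation plus 3 SD, cut at about 16% in these data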;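 also: peak over basal fluorescence ratio within a 140 s kinetic read after compound addition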
# M4 ag – agonists of human muscarinic M4 receptor (CHRM4). P08173. CHO-K1 hM4/Gqi5, Fluo-8 calcium fluorescence; vehicle 0%, full acetylcholine response 100%. activation, % at 3 µM. hit rate 0.14% among 360,000. AID 624127;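 active = activation above the run mean over all test wells plus 3 SD, cut at about 32% in these data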;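 also: peak over basal fluorescence ratio per well then scaled between controls; 0% = DMSO wells and 100% = acetylcholine at EC100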
# CHRM4 antagonist – CHRM4 antagonism in calcium assay | P08173 | CHO-hM4 cells, ACh EC80, Fluo-8 calcium fluorescence | inhibition, % at 3 µM | hit rate 0.73% among 360,000 | AID 624125;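 active = inhibition above its plate's cutoff, the mean inhibition of sample wells plus 3 SD, cut at about 27% in these data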;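 also: 0% = acetylcholine EC80 with DMSO and 100% = DMSO without agonist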
# * marks the source's active call; other numbers are inactive results. Rows were chosen to be rich in hits. Some 2.2% of all compounds tested hit in one or more screens of this group.
SMILES,M4 PAM,CHRM1 antagonist,M1 PAM,CHRM1 agonist,M4 ag,CHRM4 antagonist
CCN(CC)CCCOC(=O)C(OC(C)C)(c1ccccc1)c1ccccc1,-16,102*,-32,-10,6,83*
COC(=O)C1=C(c2cccc(OCc3ccccc3)c2)C[C@@H]2CC[C@H]1N2C(=O)NCc1ccc(C(F)(F)F)cc1,-2,9,-2,-3,5,0
O=C(c1ccc(C(F)(F)F)cc1)C1CCCN(C2CCSCC2)C1 (stereo not drawn),-21,57*,-32,-14,2,24
CCCCCSc1cc(O)c(C(CNC)C(C)C)cc1OC (stereo not drawn),-4,5,-7,-9,7,7
c1cc2c(cc1[C@H]1OCC3C1CO[C@@H]3c1ccc3c(c1)OCO3)OCO2 (stereo partly drawn),14,-10,3,2,4,-33
Fc1ccccc1CNC1CN2CCC1CC2 (stereo not drawn),-13,45*,-20,-8,0,7
CCn1ccnc1CN1CCCC(C(=O)c2cc(Cl)ccc2OC)C1 (stereo not drawn),-1,-2,-14,-10,10,-10
Cn1nccc1C(=O)N1CCC2(CC1)OCCO2,10,-8,3,-2,0,1
COC(=O)C1=C(c2cc3ccccc3o2)C[C@@H]2CC[C@H]1N2C(=O)NCc1cccc2ccccc12,5,-10,4,-6,2,0
CCOC(=O)C1(CCCc2ccccc2)CCN(C2CCCC2)CC1,-15,12,-18,-14,2,3
CCCCCC[N+](=O)[O-],-6,6,-4,-1,0,-4
O=C1NC(=S)NC(=O)C1=Cc1ccc(OCc2ccccc2)cc1,3,-12,4,-2,2,-8
CN(C)C1CCc2[nH]c3c(F)cc(F)cc3c2C1 (stereo not drawn),-2,35*,-18,-9,2,1
CC(C)NC(=O)c1ccc(N2CC3CC(C2)c2cccc(=O)n2C3)c([N+](=O)[O-])c1 (stereo not drawn),4,-5,4,-5,1,3
COc1cc(OC)c(OC)cc1CNCCc1ccc(OC)c(OC)c1,12,10,-3,-7,0,0
Cc1cc(N(CCCl)CCCl)ccc1C=Cc1ccncn1,-8,16,-13,4,36*,1
COC(=O)C1=C(c2ccccc2)C[C@@H]2CC[C@H]1N2C(=O)NCc1ccc(F)cc1,-14,67*,-37,-13,-1,47*
CC(=O)O[C@@H]1CC[C@]2(C)C3CC[C@@]4(C)C(C[C@@H](O)[C@@H]4O)C3[C@@H](OC(C)=O)C[C@H]2C1 (stereo partly drawn),9,-3,-3,2,1,-20
CC1CC(C)CN(C(=O)COC(=O)c2cn(C)c3ccccc23)C1 (stereo not drawn),3,4,-3,-3,3,-11
COc1ccc(Cl)cc1C(=O)C1CCCN(CCO)C1 (stereo not drawn),-9,8,11,-15,0,6
COc1ccc(OC)c(C(O)C(C)N)c1 (stereo not drawn),-8,-11,-8,-4,1,22
O=C(c1ccccc1)N1CCC2(CC1)OCCO2,1,-14,6,-5,1,-10
Cc1cc(Cl)ccc1C(=O)C1CCCN(C2CCSCC2)C1 (stereo not drawn),-24,84*,-33,-13,2,33*
Cc1ccccc1CCNCc1ccc(Br)cc1,2,0,-5,-9,8,-18
Cc1cccc(N=Cc2c(O)n(-c3ccccc3C)c(=O)[nH]c2=O)c1,-5,-9,-4,-1,5,1
SMILES,M4 PAM,CHRM1 antagonist,M1 PAM,CHRM1 agonist,M4 ag,CHRM4 antagonist
COC(=O)C1=C(c2cc3ccccc3o2)C[C@@H]2CC[C@H]1N2C(=O)NCc1ccc(F)cc1,-16,67*,-38,-12,0,13
C[N+](C)(C)CC#CCN1CCCC1=O,-20,89*,-12,120*,107*,95*
CCn1ccnc1CN1CCCC(C(=O)c2cc(C)c(OC)c(C)c2)C1 (stereo not drawn),-36,38*,-20,-6,5,12
CC1=C(O)C(=O)C=C2C1=CC=C1C2(C)CCC2(C)C3CC(C)(C(=O)O)CCC3(C)CCC12C (stereo not drawn),-11,35,-6,0,11,91*
COC(=O)C1=C(c2ccccc2)C[C@@H]2CC[C@H]1N2C(=O)NCc1ccccc1,-3,-12,9,-10,0,-3
COC(=O)C1=C(c2ccc(F)cc2OCc2ccccc2)C[C@@H]2CC[C@H]1N2C(=O)NCc1ccccc1OC,-16,19,-25,-8,1,33*
CCOC(=O)C1(CCc2ccccc2)CCN(C2CCSCC2)CC1,-13,52*,-22,-5,3,0
Clc1ccc(CNC2CN3CCC2CC3)cc1 (stereo not drawn),3,-11,0,-8,1,-6
CCCCn1c(O)c(C(C)=NCCCn2ccnc2)c(=O)[nH]c1=O,-3,-8,6,-7,0,4
NCCc1nc2ccccc2s1,-2,-4,8,-4,1,0
CCCCCCCCCCCCCCCC[N+](C)(C)C,-16,34,-23,-5,1,30*
CN1CCc2nc(N)c(C#N)c(-c3ccccc3)c2C1,-8,34*,-20,-8,0,15
CCCCCSc1cc(OC)c(CCN(C)C)cc1OC,-15,49*,-25,2,7,16
COC(=O)C1=C(c2cc3ccccc3o2)C[C@@H]2CC[C@H]1N2C(=O)N1CCC(C)CC1,-2,6,-5,-6,0,-13
CSCCC(N=Cc1c(O)n(-c2ccc(F)cc2)c(=O)[nH]c1=O)C(=O)OC(C)(C)C (stereo not drawn),1,-8,8,-2,1,4
COC(=O)C1=C(c2cccc(OCc3ccccc3)c2)C[C@@H]2CC[C@H]1N2C(=O)NCc1ccc(F)cc1,-13,38*,-34,-13,2,16
COC(=O)C1=C(c2cc3ccccc3o2)C[C@@H]2CC[C@H]1N2C,-8,35*,-30,-14,0,3
CN(CCOc1ccc(C=C2C(=O)NC(=O)NC2=O)cc1)c1ccccn1,-2,16,-7,-7,0,1

# Compound activity (PubChem BioAssay)
